Molecules are shown by their SMILES. The source made the active and inactive calls.

A short description of assay [1]: small molecules captured by biotinylated probe aFSTL3 – biochemical, small-molecule microarray, fluorescence 635/667, stem cell growth factor project, primary screen (AID 1064).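 Further: measures binding of the biotinylated anti-FSTL3 antibody to printed compounds.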 The following applies: higher = more signal.
Assay [2] is described as follows: binders from COS7 lysate, DM2A8 probe, primary screen, torsin A project, cell lysate, small-molecule microarray, fluorescence 635/667 (AID 1065). The following applies: higher = more signal, COS7 lysate expressing mutant human TOR1A.
The nature of assay [3]: small molecules captured by biotinylated probe aFGF2 – biochemical, small-molecule microarray, fluorescence 635/667, stem cell growth factor project, primary screen (AID 1067).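 Further: measures binding of biotinylated aFGF2 protein to printed compounds on slides; z-score merges feature fluorescence and signal-to-noise across triplicate slides.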 The following applies: higher = more signal.
Assay [4] can be described thus: small molecules captured by biotinylated probe aFGF10 – biochemical, small-molecule microarray, fluorescence 635/667, stem cell growth factor project, primary screen (AID 1071).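 Further: score merges 667 nm spot intensity and signal to noise from triplicate slides.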 The following applies: higher = more signal.
For assay [5], the target named is Neurogenic locus notch homolog protein 2 (Homo sapiens) (UniProt Q04721). Kind of assay: small molecules binding Notch2 protein – biochemical, small-molecule microarray, 635 nm fluorescence, stem cell growth factors, primary screen (AID 1073). The following applies: higher = more signal.
Assay [6] has as its target Pro-neuregulin-1, membrane-bound isoform (Homo sapiens) (UniProt Q02297). The experiment in a line: small molecules binding neuregulin-1 protein – biochemical, small-molecule microarray, fluorescence 635/667, psychiatric disease protein project, primary screen (AID 1075).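 Further: score combines 667 nm spot fluorescence with signal to noise.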 The following applies: NRG1 binding, 635 nm fluorescence, higher = more signal.
The test system of assay [7] is Neuregulin-1 EGF-like domain. The experiment in a line: small molecules binding NRG1 EGF domain – biochemical, small-molecule microarray, 635 nm fluorescence, primary screen (AID 1081).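 Further: binding of the protein to compounds printed on small-molecule microarray slides.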 The following applies: higher = more signal.
The nature of assay [8]: FRG1 expression reporter modulators in myotubes – cell-based, C2C12 myotubes, firefly/Renilla luciferase, luminescence, FRG1 inhibition for FSHD, primary screen (AID 1084). The following applies: FRG1 promoter luciferase, higher = more signal, called active from +8 up or from −8 down.
The nature of assay [9]: small molecules captured by biotinylated probe aFST – biochemical, small-molecule microarray, fluorescence 635/667, stem cell growth factor project, primary screen (AID 1086).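 Further: score merges 667 nm fluorescence with signal-to-noise of each printed compound spot.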 The following applies: higher = more signal.
The nature of assay [10]: binders of probe aHhip on microarray, primary screen, stem cell growth factor project, biochemical, small-molecule microarray, fluorescence 635/667 (AID 1087).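 Further: score merges spot fluorescence at 667nm with spot signal to noise ratio.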 The following applies: higher = more signal.

Pro-neuregulin-1, membrane-bound isoform (Homo sapiens), sequence (Q02297 whole entry, looked up, the tested form may be a part, canonical isoform): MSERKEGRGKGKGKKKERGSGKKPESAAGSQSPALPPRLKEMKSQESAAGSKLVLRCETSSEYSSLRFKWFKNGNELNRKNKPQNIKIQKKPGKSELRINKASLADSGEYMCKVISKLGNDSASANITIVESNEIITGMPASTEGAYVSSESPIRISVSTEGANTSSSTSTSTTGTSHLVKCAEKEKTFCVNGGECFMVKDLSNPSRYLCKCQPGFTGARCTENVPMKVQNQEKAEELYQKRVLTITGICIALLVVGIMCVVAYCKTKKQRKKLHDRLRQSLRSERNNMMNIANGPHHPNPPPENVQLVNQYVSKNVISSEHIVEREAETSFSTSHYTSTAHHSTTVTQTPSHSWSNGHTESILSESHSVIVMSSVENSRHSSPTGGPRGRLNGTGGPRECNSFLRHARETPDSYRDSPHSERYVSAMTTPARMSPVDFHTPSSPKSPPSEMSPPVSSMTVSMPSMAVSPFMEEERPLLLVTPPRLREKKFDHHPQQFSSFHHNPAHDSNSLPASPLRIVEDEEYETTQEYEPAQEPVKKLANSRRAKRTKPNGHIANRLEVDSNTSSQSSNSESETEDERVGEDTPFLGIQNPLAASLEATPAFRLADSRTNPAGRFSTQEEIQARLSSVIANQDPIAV
Neurogenic locus notch homolog protein 2 (Homo sapiens), sequence (Q04721 whole entry, looked up, canonical isoform): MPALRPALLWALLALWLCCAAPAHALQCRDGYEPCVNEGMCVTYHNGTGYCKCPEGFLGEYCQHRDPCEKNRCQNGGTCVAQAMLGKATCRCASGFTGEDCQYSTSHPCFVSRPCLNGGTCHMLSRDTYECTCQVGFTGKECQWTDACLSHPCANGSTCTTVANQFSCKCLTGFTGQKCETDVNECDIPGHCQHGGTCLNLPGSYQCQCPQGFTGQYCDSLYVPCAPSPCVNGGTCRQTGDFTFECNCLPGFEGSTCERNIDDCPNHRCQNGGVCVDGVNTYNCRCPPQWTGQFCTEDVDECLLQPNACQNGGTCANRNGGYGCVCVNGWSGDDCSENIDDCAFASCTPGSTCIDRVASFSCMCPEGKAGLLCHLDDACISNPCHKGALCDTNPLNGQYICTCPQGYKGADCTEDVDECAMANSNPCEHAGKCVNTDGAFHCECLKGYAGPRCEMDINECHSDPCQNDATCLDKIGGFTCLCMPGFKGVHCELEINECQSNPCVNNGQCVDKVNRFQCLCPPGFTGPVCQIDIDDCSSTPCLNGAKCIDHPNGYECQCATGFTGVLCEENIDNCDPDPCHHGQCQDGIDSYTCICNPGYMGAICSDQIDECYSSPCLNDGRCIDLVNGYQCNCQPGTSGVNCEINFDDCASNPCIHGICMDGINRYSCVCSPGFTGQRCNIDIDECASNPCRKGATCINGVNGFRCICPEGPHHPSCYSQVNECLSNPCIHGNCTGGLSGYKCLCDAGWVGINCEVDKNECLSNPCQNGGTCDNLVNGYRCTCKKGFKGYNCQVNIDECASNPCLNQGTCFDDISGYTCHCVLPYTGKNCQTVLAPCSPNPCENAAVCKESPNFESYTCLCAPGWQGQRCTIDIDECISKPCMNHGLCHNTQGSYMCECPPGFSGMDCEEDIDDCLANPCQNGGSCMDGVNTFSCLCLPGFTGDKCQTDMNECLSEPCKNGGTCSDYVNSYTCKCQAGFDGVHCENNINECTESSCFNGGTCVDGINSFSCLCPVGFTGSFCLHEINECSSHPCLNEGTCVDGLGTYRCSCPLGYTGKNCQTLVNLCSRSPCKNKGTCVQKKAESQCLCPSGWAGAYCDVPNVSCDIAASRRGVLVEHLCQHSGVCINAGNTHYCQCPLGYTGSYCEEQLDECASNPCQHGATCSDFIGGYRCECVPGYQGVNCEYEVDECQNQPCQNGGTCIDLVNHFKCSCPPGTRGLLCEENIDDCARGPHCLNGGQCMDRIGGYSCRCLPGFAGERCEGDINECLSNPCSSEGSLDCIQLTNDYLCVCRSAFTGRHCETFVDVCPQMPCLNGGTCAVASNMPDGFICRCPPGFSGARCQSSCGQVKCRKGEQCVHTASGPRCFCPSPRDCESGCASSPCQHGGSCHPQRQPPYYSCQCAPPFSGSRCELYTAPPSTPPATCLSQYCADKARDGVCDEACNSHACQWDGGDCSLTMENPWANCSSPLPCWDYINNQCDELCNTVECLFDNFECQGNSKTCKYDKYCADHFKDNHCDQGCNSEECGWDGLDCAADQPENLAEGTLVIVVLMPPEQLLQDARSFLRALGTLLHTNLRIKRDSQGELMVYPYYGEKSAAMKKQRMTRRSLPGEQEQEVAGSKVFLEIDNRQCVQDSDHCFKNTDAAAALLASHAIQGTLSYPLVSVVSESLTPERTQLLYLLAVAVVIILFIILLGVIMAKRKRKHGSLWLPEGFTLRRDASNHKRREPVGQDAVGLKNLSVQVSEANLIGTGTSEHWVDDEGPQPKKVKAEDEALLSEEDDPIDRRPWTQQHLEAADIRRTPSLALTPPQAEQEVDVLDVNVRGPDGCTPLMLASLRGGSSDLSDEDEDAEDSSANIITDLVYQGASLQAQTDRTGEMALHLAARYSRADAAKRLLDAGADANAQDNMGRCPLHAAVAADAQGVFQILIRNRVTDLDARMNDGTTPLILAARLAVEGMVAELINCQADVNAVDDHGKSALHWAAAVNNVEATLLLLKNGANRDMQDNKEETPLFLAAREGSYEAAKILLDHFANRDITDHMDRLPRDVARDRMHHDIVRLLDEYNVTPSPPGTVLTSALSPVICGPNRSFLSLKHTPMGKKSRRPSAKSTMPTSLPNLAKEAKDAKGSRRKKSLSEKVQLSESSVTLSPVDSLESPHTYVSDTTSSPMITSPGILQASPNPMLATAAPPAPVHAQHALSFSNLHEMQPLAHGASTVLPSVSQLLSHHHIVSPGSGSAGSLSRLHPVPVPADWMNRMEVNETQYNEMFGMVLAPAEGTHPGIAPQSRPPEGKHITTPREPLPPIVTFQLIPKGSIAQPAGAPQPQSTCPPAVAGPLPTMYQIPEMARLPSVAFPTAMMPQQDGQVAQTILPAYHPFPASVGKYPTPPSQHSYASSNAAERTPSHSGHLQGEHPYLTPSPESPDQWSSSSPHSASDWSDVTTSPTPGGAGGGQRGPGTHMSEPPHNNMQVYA

Regarding `CN1CCc2nc(-c3ccccc3)c(-c3ccccc3)cc2C1`, the composite z-score was -0.16 in [1]; 0.0357 in assay [2]; -0.128 in [3]; 0.239 in assay [4]; 0.521 in [5]; -0.013 in assay [6]. Also, the figures for the composite z-score in assay [7], in assay [9] and in [10] were -0.326, -0.117 and -0.148, respectively. Also, the z-score in assay [8] is -0.0006 (inactive).

Regarding `COC(=O)[C@@H]1CC[C@H](C)[C@@H](c2ccc(C)cc2)N1C(=O)c1ccc(C=NOC[C@@H](O)[C@H]2O[C@@H]3OC(C)(C)O[C@@H]3[C@H]2O)cc1`, the composite z-score in [1] is -0.264; in assay [2] it was 0.123; in assay [3] it was -0.0138; in [4], 0.343; in assay [5], 0.962; in assay [6], 0.441. The composite z-score in assay [7] is 0.72; in assay [9], 0.794; in assay [10] it was -0.271. For the same compound, the z-score in [8] is 0.453 (inactive).

`CC(=O)OC[C@H]1O[C@H](CCON=C(C)C)C=C[C@@H]1OC(C)=O`: the composite z-score in [1] was -0.711; in assay [2], -0.224; in [3] it was -0.116; in [4] it was 0.146; in assay [5], 0.121; in assay [6], -0.172. Moreover, the composite z-score was -0.529 in [7], 0.36 in [9] and -0.0645 in [10]. In addition, the z-score in assay [8] was 0.2 (inactive).

With `COc1ccc(OC[C@@H]2CC3[C@@H](c4ccc(Br)cc4)[C@H](C)CC[C@H]3C(=O)O2)cc1` (stereo not given in full), the composite z-score in assay [1] is -0.416; in assay [2] it was 0.138; in assay [3], -0.142; in [4], 0.0248; in assay [5] it was 0.407; in assay [6], 0.093. Further, the composite z-score in [7] was -0.216; in assay [9] it was 0.204; in assay [10], -0.0645. Moreover, the z-score in [8] was -0.321 (inactive).

Consider `C[C@@H](c1ccccc1)N1C(=O)[C@H]2[C@H]3[C@H](O)[C@H](O)CC(=NOC[C@@H](O)COCc4ccco4)[C@H]3CC[C@H]2C1=O`, for which the composite z-score is -0.605 in assay [1]; 2.38 in assay [2]; -0.212 in assay [3]; -0.363 in [4]; -0.206 in assay [5]; -0.438 in assay [6]. In addition, the composite z-score in assay [7] is 0.919; in assay [9], 0.039; in assay [10], -0.0994. Moreover, the z-score in assay [8] was 0.652 (inactive).

For the compound `CC(C)=NOC(C)CN1CCCCc2nc(C)c(C)cc21` (stereo not given), the composite z-score in [1] was -0.216; in [2], 0.927; in assay [3], -0.0858; in assay [4], 0.0948; in assay [5] it was -0.134; in assay [6], 0.152. Besides, the composite z-score came out at 0.093 in assay [7], 0.142 in assay [9] and 0.0695 in assay [10]. In [8], the z-score is 0.265 (inactive).

Turning to `CC(=O)OC[C@H]1O[C@H](CC=NO[C@@H](C)c2cc(-c3c(C)cc(C)cc3C)no2)C=C[C@@H]1OC(C)=O`, the composite z-score in assay [1] is -0.357; in assay [2], -0.264; in [3] it was -0.1; in assay [4], 0.149; in assay [5] it was 0.0166; in assay [6], -0.291. The composite z-score was -0.736 in [7], -0.122 in assay [9] and -0.0994 in assay [10]. Moreover, the z-score in [8] is 1.03 (inactive).

Regarding `O=C(NCCC[N+]1=CC=NC1c1ccccc1)N1CCCc2nc(-c3ccc(Br)cc3)ccc21` (stereo not given), the composite z-score in assay [1] was -0.265; in assay [2], -0.14; in assay [3], -0.107; in assay [4], 0.345; in [5], 0.576; in [6], 1.21. Besides, the composite z-score in assay [7] is 0.97; in assay [9], 0.944; in assay [10] it was 0.0373. The z-score in assay [8] is 0.88 (inactive).

With `CCOC(=O)[C@H](CC(C)C)NC(=O)CCC1CC(OC(=O)NCCc2ccc(F)cc2)CC2(CCCC(COC(=O)NCc3cccc(C(F)(F)F)c3)O2)O1` (stereo not given in full), the composite z-score is -0.17 in assay [1]; 0.13 in [2]; -0.0924 in assay [3]; 0.983 in assay [4]; 1.14 in [5]; 0.806 in assay [6]. The values for the composite z-score in assay [7], in assay [9] and in assay [10] were 1.16, -0.0518 and -0.0102, respectively. Besides, the z-score in assay [8] was -0.0179 (inactive).

`CC(C)(C)N1C(=O)[C@H]2[C@@H]3C(=CC[C@H]2C1=O)C(=O)[C@H]1O[C@H]1[C@H]3O`: the composite z-score in assay [1] was -0.293; in assay [2], 1.62; in assay [3] it was -0.226; in assay [4] it was 0.25; in [5], -0.573; in [6], -0.261. The composite z-score in assay [7] is 0.17; in assay [9], -0.546; in [10], 0.0024. Further, the z-score in assay [8] was 9.15 (active).

Take `COc1ccc(COC(=O)NN=C2C[C@@H](O)[C@@H](O)[C@@H]3[C@@H]4C(=O)N(C[C@@H]5CCCO5)C(=O)[C@@H]4CC[C@@H]23)cc1`: the composite z-score in assay [1] was -0.227; in assay [2], 0.359; in [3] it was -0.156; in assay [4], 0.878; in assay [5], -0.0739; in [6], 0.393. Also, the composite z-score in [7] is 0.775; in assay [9], 0.0269; in assay [10] it was -0.117. The z-score in assay [8] was -0.913 (inactive).

Consider `C[C@H]1CC[C@H]2C(=O)N[C@H](Cc3ccccc3)C(=O)N2[C@@H]1c1ccccc1`, for which the composite z-score in [1] is -0.335; in assay [2], 0.524; in assay [3], -0.0893; in assay [4], 0.412; in [5], 0.301; in [6] it was -0.717. Besides, the composite z-score in assay [7] was 0.366; in assay [9], 0.0175; in assay [10], -0.13. The z-score in [8] was 1.33 (inactive).

`CC(CCN1CCc2nc(-c3ccccc3)c(-c3ccccc3)cc2C1)=NOC(C)CN1CCCc2nc(C)c(C)cc21` (stereo not given): the composite z-score in [1] was -0.0304; in assay [2], 1.12; in assay [3] it was 0.0762; in assay [4] it was 0.681; in assay [5], 1.4; in [6] it was 0.72. Besides, the composite z-score was determined as 1.08 in assay [7], 0.676 in assay [9] and 0.316 in [10]. In addition, in assay [8], the z-score is 1.1 (inactive).

Turning to `CCOC(=O)CCN1C(=O)[C@H]2[C@H]3[C@H](O)[C@H](O)CC(=NOCC=C(C)CCC=C(C)C)[C@H]3CC[C@H]2C1=O`, the composite z-score in [1] is -0.137; in [2], 0.757; in [3] it was -0.0734; in assay [4] it was -0.274; in assay [5] it was 0.762; in [6], -0.601. The results for the composite z-score in assay [7], in [9] and in [10] were -1.74, 0.752 and 0.0722, respectively. In assay [8], the z-score is -0.815 (inactive).

Turning to `C[C@@H]1CC[C@H]2C(=O)O[C@@H](CN=[N+]=[N-])CN2[C@H]1c1ccc(Br)cc1`, the composite z-score in [1] is -0.264; in assay [2] it was -0.021; in assay [3], -0.085; in assay [4], 0.361; in assay [5], 0.271; in [6], 0.486. Further, the values for the composite z-score in [7], in [9] and in assay [10] were 0.786, 0.0048 and -0.199, respectively. Moreover, the z-score in assay [8] was -1.46 (inactive).

As to `C[C@@H](c1ccccc1)N1C(=O)[C@H]2[C@H]3[C@H](O)[C@H](O)CC(=NOCc4ccccc4)[C@@H]3CC[C@H]2C1=O`, the composite z-score in assay [1] was 1.67; in assay [2], -0.0647; in assay [3] it was -0.0203; in assay [4], 0.0018; in assay [5], -0.578; in assay [6] it was -0.258. Moreover, the composite z-score in [7] is -0.521; in assay [9] it was 0.401; in [10], -0.0672. The z-score in assay [8] was 0.717 (inactive).

Regarding `CO[C@@H]1COC(=O)[C@H](COCc2ccccc2)NC(=O)CC=C[C@@H](C)[C@H](OC)COC(=O)[C@@H](C)NC(=O)CC=C[C@H]1C`, the composite z-score is -0.459 in assay [1]; 1.36 in assay [2]; -0.191 in assay [3]; -0.632 in [4]; -0.45 in assay [5]; -0.637 in assay [6]. The composite z-score in [7] was -0.826; in [9] it was -0.0711; in assay [10], 0.0139. Moreover, in assay [8], the z-score was 0.696 (inactive).

The values are drawn from PubChem BioAssay.
